Source: PubChem BioAssay (Tox21)
Unmarked numbers belong to inactive results. The source made the active and inactive calls. Calls follow the shape of the dose curve; as a rule, active = well fitted curve in the direction sought with a large enough effect in the repeat runs; inconclusive = weak or mixed curves; inactive = flat fitted curve, though single readings scatter.

Test: qHTS assay to test for compound auto fluorescence at 460 nm (blue) in HEK293 cells (AID 720678)
Details: blue autofluorescence 405/460 nm; series mostly up to 91.3 µM
From the text: National Center for Advancing Translational Sciences [NCATS]
NIH Chemical Genomics Center [NCGC]
U.S. Environmental Protection Agency [EPA]
National Institutes of Environmental Health Sciences [NIEHS]
National Toxicology Program [NTP]
U.S. Food and Drug Administration [FDA]
Compound auto fluorescence often interferes with screening of the compound library against various biological targets and signaling pathways. Some of these compounds may have fluorophoric properties. Such properties may interfere with the assay outputs resulting in false positives and/or negatives. To decrease such complications and ensure the compound activities are relevant in terms of biological response, the Tox21 10K compound library was screened for auto fluorescence.
From the fluorophores used as reporter signals in our screening assays, the auto fluorescence equivalencies of compounds against three fluorophores have been evaluated: Triamterene, Fluorescein and Rose Bengal sodium for blue, green and red fluorescence, respectively. The fluorescence intensities were measured using Excitation/Emission wavelengths at 405/460nm, 485/535nm and 540/590nm for blue, green and red labels, respectively. This assay includes the blue fluorescence data.
Tox21 Assay Protocol Summary:
2,000 HEK293 cells in 5 uL of culture medium containing 10% dialyzed FBS per well were dispensed into black wall/clear bottom 1536-well plates using a Multidrop Combi Dispenser (Thermo Scientific). The assay plates were incubated for 4-5 hr at 37C to allow cell attachment to the well bottom, followed by the transfer of 23 nL compound or DMSO vehicle by a pintool work station (Kalypsys, San Diego, CA). After the assay plates were incubated overnight at 37C and 5% CO2, fluorescence intensities in the assay plates were measured by an Envision (PerkinElmer, Shelton, CT) plate reader using three labels for measuring blue, green and red fluorescence at […] 460, 535 and 590nm respectively.
% is scaled to controls: 0 for no effect and ±100 for the full control effect.

SMILES	outcome	fluorescence, % of triamterene
Cc1ncc(COP(=O)(O)O)c(C=O)c1O	inactive	–
CCCOC(=O)CC	inactive	–
CC(C)C1CCC(O)CC1 (stereo not given)	inactive	–
NS(=O)(=O)Cc1noc2ccccc12	inactive	–
CCCCCCCCCC[N+](C)(C)[O-]	inactive	–
NC(=O)N1c2ccccc2CC(=O)c2ccccc21	inactive	–
CN(C)[C@@H]1C(=O)C(C(=O)NCN2CCCC2)=C(O)[C@@]2(O)C(=O)C3=C(O)c4c(O)cccc4[C@@](C)(O)C3C[C@@H]12 (stereo not given in full)	inactive	–
CC(C#N)(CCC(=O)O)N=NC(C)(C#N)CCC(=O)O (stereo not given)	inactive	–
CCO[Si](OCC)(OCC)c1ccccc1	inactive	–
O=C(CO)[C@@H](O)[C@H](O)[C@@H](O)CO	inactive	–
O=C(c1ccccc1O)c1ccccc1O	inactive	–
Nc1ccn([C@@H]2O[C@H](CO)[C@@H](O)C2(F)F)c(=O)n1	inactive	–
CO[C@@]1(NC(=O)C(C(=O)O)c2ccc(O)cc2)C(=O)N2C(C(=O)O)=C(CSc3nnnn3C)CO[C@@H]21 (stereo not given in full)	–	0.184% [at 18.6 µM]
C=CC(C)(CCC=C(C)C)OC(=O)CC (stereo not given)	inactive	–
C=CC(=O)OCCCl	inactive	–
CC1=NS(=O)(=O)c2cc(Cl)ccc2N1	inactive	–
O=C1NC(=O)C2CC=CCC12 (stereo not given)	inactive	–
C1CCC2(CCCCO2)OC1	inactive	–
CN1C(C)(C)CC(O)CC1(C)C	inactive	–
C[N+](C)(CCOc1ccccc1)Cc1cccs1	inactive	–

SMILES	outcome	fluorescence, % of triamterene
CCC(=O)OCc1ccccc1	inactive	–
CC[N+](CC)(CC(=O)Nc1c(C)cccc1C)Cc1ccccc1 (tested in a mixture with another compound)	inactive	–
CC(N)C12CC3CC(CC(C3)C1)C2 (stereo not given)	inactive	–
O=S(=O)(O)c1cccc2c(S(=O)(=O)O)cccc12	inactive	–
O=S(=O)(O)c1cc(O)c(O)c(S(=O)(=O)O)c1	inactive	–
CC(C)(C#N)Nc1nc(Cl)nc(NC2CC2)n1	inactive	–
c1coc(CNc2ncnc3nc[nH]c23)c1	inactive	–
CCCCN(CCC(=O)OCC)C(C)=O	inactive	–
CC(=O)C1CCCCC1=O (stereo not given)	inactive	–
CCOc1ccccc1OCC	inactive	–
COC(=O)Nc1ccc(Cl)c(Cl)c1	inactive	–
CC(=O)c1ccc2ccccc2c1	inactive	–
CCCC[N+](C)(CCCC)CCCC	inactive	–
CC1=NN(c2cccc(S(=O)(=O)O)c2)C(=O)C1	inactive	–
CC(C)CCCO	inactive	–
CCOC(=O)c1ccccc1	inactive	–
Cc1ccc(C(=O)c2ccc(CC(=O)O)n2C)cc1	–	-0.184% [at 18.6 µM]
CC(C)c1ccc2ncccc2c1	inactive	–
Nc1c2c(nc3c1CCC3)CCCC2	inactive	–
Nc1ccn([C@@H]2O[C@H](CO)[C@@H](O)C2O)c(=O)n1 (stereo not given in full)	inactive	–
